Assay outcomes deposited in PubChem by several laboratories.
In the library only some 7.9% were active in any assay of this set; here they are far more common.
M1 antagonist – blocks the rat M1 muscarinic receptor response to acetylcholine. P08482. AID 628. B-score at 10 µM. 64,000 tested, 3.4% active. CHO-M1 cells, Fluo-4 calcium, ACh EC80 antagonist mode; hits give low values;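 active = calcium fluorescence response, raw or row-and-column corrected B-score, differing from the plate sample mean either way at a set confidence level, mostly lower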
Target sequence (P08482 whole entry, looked up): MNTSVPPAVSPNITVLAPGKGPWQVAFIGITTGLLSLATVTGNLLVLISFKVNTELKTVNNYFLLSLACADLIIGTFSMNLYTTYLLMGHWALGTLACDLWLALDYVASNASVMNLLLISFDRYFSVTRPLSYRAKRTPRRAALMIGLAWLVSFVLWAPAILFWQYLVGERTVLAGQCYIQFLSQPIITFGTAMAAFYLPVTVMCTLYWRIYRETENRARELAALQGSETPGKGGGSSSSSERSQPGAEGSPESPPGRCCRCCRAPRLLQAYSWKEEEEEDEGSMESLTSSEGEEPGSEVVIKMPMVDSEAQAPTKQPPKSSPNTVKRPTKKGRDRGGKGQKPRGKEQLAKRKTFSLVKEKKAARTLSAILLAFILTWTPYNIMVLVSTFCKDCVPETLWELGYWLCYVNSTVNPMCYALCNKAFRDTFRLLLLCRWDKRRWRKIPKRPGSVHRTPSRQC
Her2 expr inh – lowers expression of human Her2 kinase; SKBR-3 HER2 protein level, AlphaScreen, 18-24 h; hits give low values; HER2 level % of control, % at 10 µM; 65,000 tested, 0.69% active;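 active = HER2 level under 5% of the carrier-only control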;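 also: lower value means stronger loss of Her2 protein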
PLAP act – activates human placental alkaline phosphatase. activation fold at 20 µM. 96,000 tested, 1.2% active. purified PLAP enzyme, luminescent substrate read-out; hits give high values. P05187; in the data active = activation fold above about 2
M1 ag – activates the M1 muscarinic receptor | CHO-M1 cells, Fluo-4 calcium fluorescence, agonist mode; hits give high values | B-score at 10 µM | 64,000 tested, 3% active;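 active = fluorescence rise, raw or as B-score row- and column-corrected plate score, outside the 99.7% band of its plate's samples, either direction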
Cav3 T inh – inhibitors of human Cav3.2 T-type calcium channel; O95180; Cav3.2-expressing cells, Fluo-4 calcium fluorescence FDSS; hits give low values; B-score at 10 µM; 100,000 tested, 4% active;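 active = single-dose well whose peak fluorescence ratio is a statistical outlier from its plate by either plate-standardised score or position-corrected B-score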
Each line names hits and unclear results; the compound was inactive in the other large screens.

Cc1sc(NC(=O)CSC2=NCCS2)nc1-c1ccccc1	Cav3 T inh -4.4 (no result: M1 antagonist, Her2 expr inh, M1 ag)
CCOC(=O)Cc1csc(NC(=O)CCS(=O)(=O)Cc2ccccc2)n1	none
CCOc1ccc(NS(=O)(=O)c2ccc(NS(=O)(=O)c3ccccc3)cc2)cc1	none (no result: M1 antagonist, Her2 expr inh, M1 ag)
O=C1CNC(=O)N1CC(=O)N1CCCc2ccccc21	none (no result: M1 antagonist, Her2 expr inh, M1 ag)
COc1ccc(C(=O)c2ccc(Cl)cc2Cl)cc1	none (no result: M1 antagonist, Her2 expr inh, M1 ag)
COc1ccccc1OCc1nc(Cc2ccc(Cl)cc2)no1	Cav3 T inh -5.2
CCn1c(CNc2cccc(Cl)c2)nnc1SCC(=O)OC1CCCCC1	none (no result: Cav3 T inh)
COC(=O)[C@H](CCSC)NS(=O)(=O)c1ccccc1Br	none (no result: M1 antagonist, Her2 expr inh, PLAP act, M1 ag)
CCOc1cc(C(=O)Nc2cccc3ncccc23)cc(OCC)c1OCC	none (no result: M1 antagonist, Her2 expr inh, M1 ag)
Cc1cc(=O)cc(C)n1-c1ccc2c(c1)nc(C)n2-c1ccccc1	M1 antagonist 2.2
Cc1ccc(SCCNC(=O)C(CO)(CO)CO)cc1	none
O=C(c1ccc2c(c1)OCO2)N1CCN=C1SCc1ccccc1	Cav3 T inh -5.4
Cc1oc(-c2ccccc2)cc1C(=O)Nc1cccc2ccccc12	Cav3 T inh -5 (no result: M1 antagonist, Her2 expr inh, M1 ag)
O=C(CCn1c(=S)[nH]c2cc3c(cc2c1=O)OCO3)N1CCN(C2CCCCC2)CC1	none (no result: PLAP act, Cav3 T inh)
COc1ccc(N(CC(=O)Nc2ccccc2C(=O)NCCc2ccccc2)S(C)(=O)=O)cc1OC	none (no result: M1 antagonist, Her2 expr inh, M1 ag)
CCCCCOc1ccc2oc(=O)c3c(c2c1)CCCN3C(=O)CN1CCCC(C(=O)OCC)C1 (stereo not given)	none (no result: M1 antagonist, Her2 expr inh, M1 ag)
CC1(C)Cc2c(sc3c2C2=NCCN2C=N3)CO1	none
CCOC(=O)C1CCN(C(=O)CN(c2cccc(C(F)(F)F)c2)S(C)(=O)=O)CC1	none
O=C(Nc1cccc(O)c1)c1cc(-c2ccco2)on1	none (no result: M1 antagonist, Her2 expr inh, M1 ag, Cav3 T inh)
COc1cccc(Nc2nc(NCC3CCCO3)c3ccccc3n2)c1 (stereo not given)	Cav3 T inh -5.7 (no result: M1 antagonist, Her2 expr inh, M1 ag)
CC1CCCN(CCCNC(=O)C2CC(=O)N(c3ccc(F)c(Cl)c3)C2)C1 (stereo not given)	none
COc1cc(-c2nnc3sc(-c4cccs4)nn23)cc(OC)c1OC	none
CC1=C(C(=O)NCc2ccccn2)C2(CCC(C)CC2)OC1=O (stereo not given)	none (no result: Cav3 T inh)
CC(C)Oc1ccc(/C=N/NC(=O)C(CSCc2ccccc2)NC(=O)c2ccc([N+](=O)[O-])cc2)cc1 (stereo not given)	Cav3 T inh -7.4 (no result: M1 antagonist, Her2 expr inh, PLAP act, M1 ag)
COc1ccc2c(c1)c(=O)c(C(=O)c1ccccc1)cn2Cc1ccc(C)cc1	Cav3 T inh -5.5 (no result: M1 antagonist, Her2 expr inh, PLAP act, M1 ag)
CCCCC(NC(=O)c1ccccc1)C(=O)OCC(=O)N1c2ccccc2Sc2ccccc21 (stereo not given)	Cav3 T inh -7.2 (no result: M1 antagonist, Her2 expr inh, M1 ag)
O=C(O)C(Cc1ccccc1)N1Cc2ccccc2C1=O (stereo not given)	none (no result: M1 antagonist, Her2 expr inh, M1 ag)
COc1nc(NCc2ccco2)nc(NC2CCCCC2)n1	Cav3 T inh -4.04 (no result: M1 antagonist, Her2 expr inh, PLAP act, M1 ag)
Cc1ccc(CNC(=O)c2ccc(Cn3nc(C)c(Cl)c3C)o2)cc1	Cav3 T inh -4.7
Cc1ccc2nc(Nc3ccccc3)c(/C=N/O)c(=O)n2c1	Her2 expr inh -25 (no result: PLAP act)
Cc1ccc(S(=O)(=O)Oc2ccc(C3C4=C(CCCC4=O)OC4=C3C(=O)CCC4)cc2)cc1	none (no result: M1 antagonist, Her2 expr inh, M1 ag)
Cc1ccc(C2CC2C(=O)NNC(=S)Nc2cccc(C)c2)cc1 (stereo not given)	Cav3 T inh -8.7 (no result: M1 antagonist, Her2 expr inh, PLAP act, M1 ag)
O=C(NCc1ccccc1)c1cccc(COc2ccccc2Cl)c1	Cav3 T inh -6.5 (no result: M1 antagonist, Her2 expr inh, M1 ag)
COc1ccc(C(c2nnnn2C2CCCC2)N2CCC(C)CC2)cc1 (stereo not given)	Cav3 T inh -4.4
C=CCSC(=C(C#N)C#N)c1cc2c([nH]1)CCCC2	Cav3 T inh -6.3 (no result: M1 antagonist, Her2 expr inh, M1 ag)
COc1cccc(Cn2cnc3c(NS(=O)(=O)c4ccc(Cl)cc4Cl)c(C)c(C)cc32)c1	Cav3 T inh -3.5 (no result: M1 antagonist, Her2 expr inh, M1 ag)
O=C(NCc1ccco1)C1CCN(c2nc3ccccc3n2Cc2ccc(F)cc2)CC1	Cav3 T inh -8.3
Cc1occc1-c1nnc(SCC(=O)Nc2nc3ccccc3s2)o1	none (no result: M1 antagonist, Her2 expr inh, M1 ag)
O=S(=O)(c1ccc(F)cc1)n1ccc(-c2cccc(OCc3ccc(Cl)cc3Cl)c2)n1	none (no result: M1 antagonist, Her2 expr inh, M1 ag)
COc1ccc(/C=C/C(=O)c2ccccc2)cc1COc1ccccc1F	Cav3 T inh -4.15 (no result: M1 antagonist, Her2 expr inh, M1 ag)
COc1ccc(-c2csc(NC(=O)C3COc4ccccc4O3)n2)cc1OC (stereo not given)	none (no result: M1 antagonist, Her2 expr inh, PLAP act, M1 ag)
Cc1ccc(C)c(N2CCN(C(=O)c3cc(S(=O)(=O)N4CCOCC4)ccc3F)CC2)c1	none (no result: PLAP act, Cav3 T inh)
Cc1c(C(=O)c2ccc(Cl)cc2Cl)cnc2cc3c(cc12)OCO3	Cav3 T inh -4 (no result: M1 antagonist, Her2 expr inh, PLAP act, M1 ag)
COCCn1c(C)nc2oc3ccc(Br)cc3c(=O)c2c1=O	M1 antagonist 1.86
CC1CCN(S(=O)(=O)c2ccc(NC(=O)CN3CCCC(C)C3)cc2)CC1 (stereo not given)	none (no result: M1 antagonist, Her2 expr inh, M1 ag)
